Screen size: about 320,000 compounds; about 8,000 (2.5%) were called active. Only a selection was taken, and actives are over-represented in it overall. Values without a mark were called inactive. Cut-off read from the data, not from the text of the source: active = activation above about 47%; inactive = the rest.
Target: Aryl hydrocarbon receptor (Homo sapiens) (UniProt P35869)
Assay: AHR activators, primary screen, cell-based, luminescence, luciferase reporter, human (AID 2796);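 note: 0% = vehicle wells and 100% = reference agonist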
Settings: AHR-responsive luciferase reporter cells, at 5 µM, stronger effect = higher value

Sequence of Aryl hydrocarbon receptor (Homo sapiens) (P35869 whole entry, looked up): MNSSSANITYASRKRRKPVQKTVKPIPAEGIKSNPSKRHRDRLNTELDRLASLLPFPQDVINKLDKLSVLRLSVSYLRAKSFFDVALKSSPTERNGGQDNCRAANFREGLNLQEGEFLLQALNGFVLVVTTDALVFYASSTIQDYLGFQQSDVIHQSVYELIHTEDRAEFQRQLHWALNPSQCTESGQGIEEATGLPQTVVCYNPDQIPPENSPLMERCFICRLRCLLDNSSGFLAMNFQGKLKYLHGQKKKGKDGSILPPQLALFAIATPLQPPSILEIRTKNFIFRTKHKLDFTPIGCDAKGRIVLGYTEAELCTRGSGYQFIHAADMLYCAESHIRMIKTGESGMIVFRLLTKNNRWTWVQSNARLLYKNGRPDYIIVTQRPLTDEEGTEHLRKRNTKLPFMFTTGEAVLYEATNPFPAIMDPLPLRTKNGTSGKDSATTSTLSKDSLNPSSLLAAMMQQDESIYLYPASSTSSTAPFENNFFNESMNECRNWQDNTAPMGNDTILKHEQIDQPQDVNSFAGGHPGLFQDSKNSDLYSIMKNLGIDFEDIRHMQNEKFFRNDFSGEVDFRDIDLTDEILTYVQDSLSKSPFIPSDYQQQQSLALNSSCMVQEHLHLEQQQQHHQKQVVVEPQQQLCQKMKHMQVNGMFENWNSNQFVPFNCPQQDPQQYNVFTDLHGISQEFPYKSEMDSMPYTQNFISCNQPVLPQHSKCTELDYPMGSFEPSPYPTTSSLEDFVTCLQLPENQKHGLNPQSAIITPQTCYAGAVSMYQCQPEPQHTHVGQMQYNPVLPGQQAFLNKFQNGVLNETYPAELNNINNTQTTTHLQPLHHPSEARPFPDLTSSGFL

Row | Structure (SMILES) | activation
1 | COc1ccc2nc(NC(=O)[C@@H]3CCCN3C(=O)c3cccs3)sc2c1 | 23.1%
2 | Cc1cccc(NC(=O)c2cc(N3C(=O)CCC3=O)ccc2Cl)n1 | -0.56%
3 | CC1CN/C(=C\C(=O)c2ccc(Br)cc2)C(=O)N1 (centres undefined) | -14.4%
4 | O=C(Cc1nc2ccccc2[nH]c1=O)c1ccc(Cl)cc1 | 57.9% (active)
5 | O=C(NCCCn1ccnc1)c1cc(Br)c(Br)s1 | 57.3% (active)
6 | C=CCSc1nnc2c(n1)-c1cccc3cccc-2c13 | 56.7% (active)
7 | Cn1c(=O)c2cn(-c3cccc4ccccc34)cc2n(C)c1=O | 18.1%
8 | CN(c1ccc(OCC(=O)OCC(=O)Nc2cccc([N+](=O)[O-])c2)cc1)S(=O)(=O)c1ccc(F)cc1 | 2%
9 | CC(OC(=O)c1cc2ccccc2[nH]1)C(=O)N(C)c1ccccc1 (centres undefined) | 28.8%
10 | CCOC(=O)c1cccc(NC(=O)C2CCCN(S(=O)(=O)c3cnc[nH]3)C2)c1 (centres undefined) | 0.81%
11 | O=C1OC[C@@H]2CCCN2C(=O)[C@H](CC(=O)N(CCO)Cc2ccccc2)C/C=C\CC[C@@H]1Cc1ccc(F)cc1 | -2.45%
12 | COc1cc2[nH]c(=S)n(Cc3ccc(C)o3)c(=O)c2cc1OC | 73.8% (active)
13 | Cc1nnc(SCC(=O)NC(=O)NC2CCCC2)n1N | 1.5%
14 | Cc1nc2ccccc2c(=O)n1NC(=O)c1ccccc1 | -1.87%
15 | Cc1ccc(NC(=O)c2cc(-c3ccccc3O)n[nH]2)cc1C | -2.85%
16 | COc1ccc(NS(=O)(=O)c2ccc(NC(=O)c3ccc(N(C)S(C)(=O)=O)cc3)cc2)cc1 | -0.42%
17 | O=C(Nc1ccc(Br)cc1F)C1CC(=O)N(C2CCCCC2)C1 (centres undefined) | 0.73%
18 | COc1ccc(OC)c(N=Cc2c(O)[nH]c3ccccc23)c1 | 54.3% (active)
19 | Cc1ccc(S(=O)(=O)c2nc(NCCCn3ccnc3)sc2Cl)cc1 | 9.5%
20 | CCOc1ccc2[nH]c(C(=O)N/N=C/c3cccc(OC)c3OC)cc2c1 | 33%
21 | CC1CCN(c2ccc([N+](=O)[O-])c(SCCO)c2)CC1 | 13.1%
22 | COc1cc2ccccc2cc1C(=O)Nc1nc(C)c(C(C)=O)s1 | 6.6%
23 | O=C(Nc1cc(S(=O)(=O)N2CCCCC2)ccc1Cl)C1COc2ccccc2O1 (centres undefined) | 0.26%
24 | Cc1cc(=O)n2[nH]c(-c3sccc3-n3c(C)ccc3C)cc2n1 | 10%

Row | Structure (SMILES) | activation
25 | c1ccc(C2=Nc3cccc4cccc(c34)N2)cc1 | 19.3%
26 | Cc1ccc(N=Cc2c(O)cc(C)oc2=O)c(C)c1 | -0.65%
27 | CCOC(=O)c1ccc(NC(=O)C2CC(=O)N(c3ccc4c(c3)OCCO4)C2)cc1 (centres undefined) | -1.04%
28 | O=C(CN1CCN(S(=O)(=O)c2ccc(Cl)s2)CC1)NCc1ccc(Cl)cc1 | -0.6%
29 | O=C(/C=C(O)/C=C/c1ccc(O)cc1)/C=C/c1ccc(O)cc1 | -0.31%
30 | CCOC(=O)C1CCN(C(=O)CN2C(=O)NC(C)(c3ccc4cc(OC)ccc4c3)C2=O)CC1 (centres undefined) | 0.29%
31 | CC(C)CNC(=S)Nc1ccc(F)cc1 | -0.24%
32 | Nc1c(N(CCO)C(=O)C2CCCCC2)c(=O)[nH]c(=O)n1Cc1ccccc1 | 0.25%
33 | CCN(CC)S(=O)(=O)c1ccc(Cl)c(C(=O)NC(C)C(c2cccs2)N2CCCC2)c1 (centres undefined) | 1.85%
34 | COc1cccc(NC(=O)[C@H](Cc2c[nH]c3ccccc23)NC(=O)[C@@H]2Cc3ccccc3CN2)c1 | 8.95%
35 | OCCCNc1nc(-c2ccccc2)c2cc(Cl)ccc2n1 | 3.68%
36 | CC(C)C(C(=O)NC1CCCCC1)N(CC1CCCO1)C(=O)CNS(=O)(=O)c1ccc(F)cc1 (centres undefined) | -1.33%
37 | O=C(NC(=O)c1ccc(Cl)c(Cl)c1)OC1CCS(=O)(=O)C1 (centres undefined) | 2.16%
38 | Cc1ncn2cc(-c3ccc(Cl)cc3Cl)[nH]c(=O)c12 | 56.5% (active)
39 | COC(=O)[C@]1(Cc2ccccc2)N[C@H](CN(C)S(=O)(=O)c2ccc(OC(F)(F)F)cc2)[C@@H]2C(=O)N(C)C(=O)[C@@H]21 | -1.46%
40 | Cc1noc(C)c1/C=N/Nc1ccc2ccccc2n1 | 83.3% (active)
41 | COCCN(Cc1ccccc1)C(=O)Cc1ccc(S(=O)(=O)N2CCOCC2)s1 | 0.03%
42 | CCOC(=O)c1cc2c(=O)[nH]c(C(Cl)(Cl)Cl)nc2o1 | -0.93%
43 | CCOC(=O)Cc1ncccc1C(=O)Nc1ccc(OC(F)(F)F)cc1 | 78.1% (active)
44 | O=C(Nc1cc(C(F)(F)F)ccc1Cl)C(=O)N1CCCCC1 | 4.43%
45 | CC(NC(=O)COC(=O)Cn1cc(C(F)(F)F)ccc1=O)c1ccccc1 (centres undefined) | -0.22%
46 | Cc1cc(=O)oc2c(C(=O)c3ccccc3)c(OCC(N)=O)ccc12 | 3.98%
47 | O=C(Nc1nnc(C2CC2)s1)c1cc(Cl)sc1Cl | 63.3% (active)
48 | Cc1c(C(=O)NC(=S)NCc2cccnc2)oc2ccccc12 | 6.27%

Row | Structure (SMILES) | activation
49 | Cc1cc(C(=O)COc2ccccc2[N+](=O)[O-])c(C)n1-c1cccc(S(=O)(=O)N2CCOCC2)c1 | 10.1%
50 | COc1ccc(CCNC(=O)C(=O)NCC2OCCN2S(=O)(=O)c2cccs2)cc1OC (centres undefined) | -2.65%
51 | Cc1ccc(C(=O)NNC(=O)c2cc3cc4ccccc4nc3s2)cc1 | 64% (active)
52 | N#Cc1ccccc1NC(=O)c1cccc(COc2ccc(Cl)cc2Cl)c1 | -4.79%
53 | Cn1cccc1/C=N/NC(=O)CNc1cccc2ccccc12 | 5.35%
54 | Cc1nc(Cl)c2oc3ccccc3c2n1 | 4.72%
55 | COc1cccc(-n2c(=S)[nH]c3c(oc4ccccc43)c2=O)c1 | 64.8% (active)
56 | Nc1ccc(-c2nnc(-c3ccccc3)o2)cc1 | 3.02%
57 | CCSc1nc2c(c(=O)[nH]1)C(c1cccnc1)C(C(=O)OC(C)C)=C(C)N2 (centres undefined) | 0.13%
58 | C/C(=N\Nc1nc(N2CCOCC2)nc(N2CCOCC2)n1)c1ccc([N+](=O)[O-])cc1 | 0.4%
59 | c1ccc(-c2csc(N3CCc4ccccc4C3)n2)cc1 | 14.7%
60 | COc1cccc(C(O)Cc2nc3ccccc3n2C)c1OC (centres undefined) | 6.17%
61 | Cc1cccc(NC(=O)/C=C/c2ccc3c(c2)OCO3)n1 | -3.06%
62 | CCc1nn(-c2cc(Oc3cccc4ccccc34)nc(-c3ccccc3)n2)c(N)c1C#N | 10.9%
63 | O=C(CCCN1CCc2[nH]c3ccc(F)cc3c2C1)c1ccc(F)cc1 | 2.64%
64 | CC(Sc1nnc(C2CC2)n1C1CC1)C(=O)Nc1ccc(C(N)=O)cc1 (centres undefined) | -0.58%
65 | C=CCNC(=O)c1ccc2c3n(nc2c1)-c1ccc(C)cc1CO3 | -9.75%
66 | O=C(COC(=O)c1ccc(F)cc1)NCC1COc2ccccc2O1 (centres undefined) | -0.1%
67 | FC(F)(F)c1ccc(-n2cn[nH]c2=S)cc1 | -2.71%
68 | Nc1ccccc1/C=N\N=C/c1ccccc1N | 38.4%
69 | NS(=O)(=O)c1ccc(NC(=S)NC(=O)c2cccnc2)cc1 | 56.7% (active)
70 | CCCCCOc1ccc(CSC2=NCCN2)cc1[N+](=O)[O-] | 6.95%
71 | CCN(CC)C(=O)C(=O)Nc1cccc(Br)c1 | 4.98%
72 | N#CCC(=O)NC(=O)NCC1CC1 | 3.61%

Row | Structure (SMILES) | activation
73 | CCC(=O)N(Cc1cc2ccccc2[nH]c1=O)c1ccc(OC)cc1 | 3.79%
74 | COc1ccc(/C=N/n2c(C)cc(C)cc2=O)cc1 | -0.2%
75 | CC(C)C[C@H](CO)Nc1nc(N(C)c2cccc(Cl)c2)c2ncn(C(C)C)c2n1 | 14.5%
76 | O=S(=O)(Nc1ccc(O)c2ccccc12)c1ccc(OC(F)(F)F)cc1 | 33.7%
77 | O=C(Nc1ccnc(-c2ccncc2)n1)c1cccs1 | 55.7% (active)
78 | CC1=NN(C(=O)CCc2ccccc2O)C(O)(C(F)(F)F)C1 (centres undefined) | -1.07%
79 | COc1cccc(C2=CC(=O)C[C@H](c3ccc(OC)c(OC)c3)C2)c1 | 2.2%
80 | CSc1nc2sc3c(c2c(=O)[nH]1)CCc1ccccc1-3 | 74% (active)
81 | COc1ccccc1C(=O)Nc1ccccc1C(=O)Nc1ccccc1 | 18.5%
82 | COCCN(CCOC)S(=O)(=O)c1ccc(C(=O)Nc2nc3c(s2)CCc2ccccc2-3)cc1 | 11.6%
83 | N#CC1=C(N)Oc2c(sc3ccccc23)C1c1ccco1 (centres undefined) | 74.7% (active)
84 | CCN1C(=O)/C(=C2\SC(N3CCCCC3)=NC2=O)c2ccccc21 | 22.2%
85 | Cc1cc2nc(-c3ccc(NC(=O)c4cccnc4)cc3)oc2cc1C | -6.99%
86 | COc1ccc(C(CNC(=O)c2cccc(S(=O)(=O)Nc3ccccc3Cl)c2)N2CCOCC2)cc1 (centres undefined) | 8.55%
87 | Clc1ccc(-c2nnc(SCc3nc4ccccc4s3)o2)cc1 | 18.2%
88 | Fc1ccc(Nc2nnns2)cc1 | -0.19%
89 | COCCNc1nc(-c2ccccc2)nc2c1oc1ccccc12 | 88.9% (active)
90 | O=C1/C(=C\Nc2ccccc2)CCN1c1ncccn1 | 66.5% (active)
91 | Cc1ccc(Sc2cc(N3CCOCC3)nc(-c3ccccc3)n2)cc1 | 3.2%
92 | Cc1ccc(-c2csc(-c3cc(C)on3)n2)cc1 | -2.07%
93 | CSCCC(NC(=O)COc1ccccc1)C(=O)N(C)CC(=O)Nc1ccc(C)cc1 (centres undefined) | 1.75%
94 | COc1cc(NC(=O)COC(=O)CSc2ccc3ccccc3c2)c(C)cc1[N+](=O)[O-] | 60% (active)
